Experimental data published in PubChem BioAssay (EPA / NIEHS).
Several values for one entry are separate records, joined by “and”; a condition that tells them apart may be missing. Equal entries are not always repeated. Records with an inconclusive call do not appear. Where a structure was tested more than once in an assay, its records may differ in their call. Activity calls are given as the source filed them. The calls were made as follows, unless noted: active = hit-call score of the fitted dose curve at least 0.9, where 1 is the maximum; inactive = score below 0.9.

Experiments:
[1] = target: human RAR-related Orphan Receptor beta (RORb), RORB (gene 6096) (UniProt Q92753); assay: ATG_RORb_TRANS: Attagene TRANS-FACTORIAL HepG2 Assay for human RAR-related Orphan Receptor beta (RORb) (AID 2283010; active = hit-call score of the fitted dose curve at least 0.9, where 1 is the maximum)
Outline: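 Multiplexed transcription-factor reporter assay: HepG2 cells transiently carrying NR-Gal4/GAL4-UAS constructs, 24 h treatment, mRNA quantified by RT-PCR plus capillary electrophoresis fluorescence; activity scored as induction over DMSO.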

[2] = target: human RAR-related Orphan Receptor gamma (RORg), RORC (gene 6097) (UniProt P51449); assay: ATG_RORg_TRANS: Attagene TRANS-FACTORIAL HepG2 Assay for human RAR-related Orphan Receptor gamma (RORg) (AID 2283011; active = hit-call score of the fitted dose curve at least 0.9, where 1 is the maximum)
Outline: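 First, HepG2 liver cells were transfected with GAL4-UAS-driven reporter constructs and the RORg-Gal4 fusion. Next, they were treated with chemical for 24 h. Finally, reporter mRNA was quantified by RT-PCR and capillary electrophoresis, with upward activity fitted against DMSO.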

[3] = target: Retinoic acid receptor RXR-alpha (Homo sapiens) (UniProt P19793); assay: ATG_RXRa_TRANS: Attagene TRANS-FACTORIAL HepG2 Assay for human Retinoid X Receptor alpha (RXRa) (AID 2283012; active = hit-call score of the fitted dose curve at least 0.9, where 1 is the maximum)
Outline: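 Chimeric NR-GAL4 trans-activation in HepG2, 24 h treatment; reporter transcripts quantified by fluorescence on capillary electrophoresis, analysed for upward change from DMSO.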

[4] = target: human Retinoid X Receptor beta (RXRb), RXRB (gene 6257) (UniProt P28702); assay: ATG_RXRb_TRANS: Attagene TRANS-FACTORIAL HepG2 Assay for human Retinoid X Receptor beta (RXRb) (AID 2283013; active = hit-call score of the fitted dose curve at least 0.9, where 1 is the maximum)
Outline: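 After a 24 h incubation with test chemical, transfected HepG2 cells carrying NR-Gal4 fusions and GAL4-UAS reporter transcription units yield RNA whose reporter cDNA is FAM-labelled, HpaI-cut and sized by capillary electrophoresis; increases over DMSO are scored.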

[5] = target: human Thyroid Receptor alpha (THRa1), THRA (gene 7067) (UniProt P10827); assay: ATG_THRa1_TRANS: Attagene TRANS-FACTORIAL HepG2 Assay for human Thyroid Receptor alpha (THRa1) (AID 2283014; active = hit-call score of the fitted dose curve at least 0.9, where 1 is the maximum)
Outline: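 Reporter transcript induction, read by capillary electrophoresis of 6-FAM-labelled RT-PCR products, reflects activity of a transfected THRa1-Gal4 fusion in HepG2 liver cells. Cells were dosed for 24 h; activity was fitted in the positive direction against DMSO.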

[6] = read-out: E-selectin (Homo sapiens) (UniProt P16581); assay: BSK_3C_Eselectin: BioMAP Diversity Plus: 3C Assay for Eselectin Biomarker Activity (AID 2283015); details: primary human endothelial cells (HUVEC); actives raise or lower the signal
Outline: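 ELISA read-out of E-selectin on endothelial monolayers after 24 h chemical treatment. Human umbilical vein primary cells served as the system, with DMSO defining baseline activity for bidirectional fitting.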

[7] = read-out: Interleukin-1 alpha (IL1a), IL1A (gene 3552); assay: BSK_BE3C_IL1a: BioMAP Diversity Plus: BE3C Assay for Interleukin-1 alpha (IL1a) Biomarker Activity (AID 2283016); details: primary human bronchial epithelial cells; actives raise or lower the signal
Outline: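 Measured in human lung primary bronchial epithelial cells: IL-1a by ELISA at 24 h after dosing, with bidirectional fitting against DMSO.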

[8] = read-out: Monocyte Chemoattractant Protein-1 (MCP1), CCL2 (gene 6347); assay: BSK_3C_MCP1: BioMAP Diversity Plus: 3C Assay for Monocyte Chemoattractant Protein-1 (MCP1) Biomarker Activity (AID 2283017); details: primary human endothelial cells (HUVEC); actives raise or lower the signal
Outline: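 ELISA read-out of MCP-1 from human umbilical vein endothelial cell cultures harvested 24 h post-dosing. Gain or loss of signal was fitted relative to DMSO.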

[9] = read-out: Monocyte Chemoattractant Protein-1 (MCP1), CCL2 (gene 6347); assay: BSK_4H_MCP1: BioMAP Diversity Plus: 4H Assay for Monocyte Chemoattractant Protein-1 (MCP1) Biomarker Activity (AID 2283018); details: primary human endothelial cells (HUVEC); actives raise or lower the signal
Outline: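 Primary human umbilical vein endothelium is exposed to chemical for 24 h before MCP-1 is assayed by ELISA. Concentration-response fitted bidirectionally relative to DMSO.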

[10] = read-out: Human Leukocyte Antigen - DR isotype (HLADR), HLA-DRA (gene 3122); assay: BSK_3C_HLADR: BioMAP Diversity Plus: 3C Assay for Human Leukocyte Antigen - DR isotype (HLADR) Biomarker Activity (AID 2283019); details: primary human endothelial cells (HUVEC); actives raise or lower the signal
Outline: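 ELISA readout of surface HLA-DR on human umbilical vein endothelium, taken 24 h after chemical treatment. Gain- and loss-of-signal were both fitted relative to DMSO.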

[11] = read-out: Interleukin-8 (IL8), CXCL8 (gene 3576); assay: BSK_3C_IL8: BioMAP Diversity Plus: 3C Assay for Interleukin-8 (IL8) Biomarker Activity (AID 2283020); details: primary human endothelial cells (HUVEC); actives raise or lower the signal
Outline: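 Using DMSO-treated wells as the baseline, bidirectional curve fitting was applied to ELISA-measured IL-8 from human umbilical vein endothelial cultures sampled 24 h after compound addition.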

[12] = read-out: Monokine induced gamma interferon (MIG), CXCL9 (gene 4283); assay: BSK_3C_MIG: BioMAP Diversity Plus: 3C Assay for Monokine induced gamma interferon (MIG) Biomarker Activity (AID 2283021); details: primary human endothelial cells (HUVEC); actives raise or lower the signal;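 as to AC50: MIG protein level measured by immunoassay in the treated endothelial cultures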
Outline: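 ELISA-measured MIG in dosed HUVEC 3C cultures at 24 h, analysed by bidirectional fitting with DMSO defining baseline activity.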

[13] = BSK_3C_SRB: Viability Assessment in the BioMAP Diversity Plus: 3C Assay (AID 2283023); details: primary human endothelial cells (HUVEC);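 also: fitted both ways against DMSO so a hit may be signal rise or drop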
Outline: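 Absorbance at 560 nm of sulforhodamine B-stained (0.1%) total protein served as a cytotoxicity readout in human umbilical vein endothelial cells, 24 h after chemical treatment. Signal was fitted bidirectionally relative to DMSO.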

[14] = read-out: Matrix Metallopeptidase 1 (MMP1), MMP1 (gene 4312); assay: BSK_BE3C_MMP1: BioMAP Diversity Plus: BE3C Assay for Matrix Metallopeptidase 1 (MMP1) Biomarker Activity (AID 2283024); details: primary human bronchial epithelial cells; actives raise or lower the signal
Outline: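 In this multiplexed primary-cell system, human bronchial epithelium received chemicals for 24 h before an ELISA for MMP1. Values reflect bidirectional fits normalised to the DMSO baseline.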

[15] = BSK_3C_Vis: BioMAP Diversity Plus: 3C Assay for Morphology Visualization (AID 2283025); details: primary human endothelial cells (HUVEC);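 also: fitted both ways so gain or loss versus DMSO counts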;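 as to AC50: light microscopy image of cell morphology used as background control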
Outline: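 Light-microscopy morphology readout, 24 h exposure, human primary umbilical vein endothelium; analysed relative to DMSO with bidirectional fitting.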

[16] = read-out: Pselectin, SELP (gene 6403); assay: BSK_4H_Pselectin: BioMAP Diversity Plus: 4H Assay for Pselectin Biomarker Activity (AID 2283026); details: primary human endothelial cells (HUVEC); actives raise or lower the signal
Outline: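 Bidirectional fits against DMSO gave the endpoint. Cells: primary human umbilical vein endothelium, chemical-treated for 24 h before ELISA detection of P-selectin.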

[17] = BSK_4H_SRB: Viability Assessment in the BioMAP Diversity Plus: 4H Assay (AID 2283027); details: primary human endothelial cells (HUVEC);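 also: cells exposed to compound for 24 h before staining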;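 as to AC50: curves fitted both ways versus DMSO so AC50 may be loss or gain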
Outline: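 Cytotoxicity read-out in primary human endothelial cells: after 24 h compound exposure, cells were TCA-fixed (10%), stained with 0.1% SRB and absorbance taken at 560 nm. Values fitted in both directions relative to DMSO.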

[18] = BSK_BE3C_SRB: Viability Assessment in the BioMAP Diversity Plus: BE3C Assay (AID 2283028); details: primary human bronchial epithelial cells;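 as to AC50: fitted both ways so AC50 may mark signal gain or loss versus DMSO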
Outline: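 Cells (human bronchial epithelial, primary) are treated with chemicals, and after 24 h the parallel cultures are fixed in 10% TCA. These are then stained with 0.1% SRB and read at 560 nm. Gain or loss of signal is fitted relative to DMSO.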

[19] = target: human Vitamin D Receptor (VDR), VDR (gene 7421) (UniProt P11473); assay: ATG_VDR_TRANS: Attagene TRANS-FACTORIAL HepG2 Assay for human Vitamin D Receptor (VDR) (AID 2283022; active = hit-call score of the fitted dose curve at least 0.9, where 1 is the maximum)
Outline: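 Steps: transfect HepG2 with GAL4-UAS-driven reporter constructs; dose compounds 24 h; isolate RNA, reverse-transcribe, PCR-amplify with 6-FAM-labelled primer extension and HpaI digestion; quantify fragments by capillary electrophoresis relative to DMSO.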

[20] = read-out: Thrombomodulin, THBD (gene 7056); assay: BSK_3C_Thrombomodulin: BioMAP Diversity Plus: 3C Assay for Thrombomodulin Biomarker Activity (AID 2283029); details: primary human endothelial cells (HUVEC); actives raise or lower the signal
Outline: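 In a multiplexed primary-cell system, human umbilical vein endothelium received chemical and was assayed 24 h later for thrombomodulin by ELISA. Parallel cultures were SRB-stained (0.1% SRB after 10% TCA fixation, read at 560 nm) to flag cytotoxicity.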

Measured: AC50

Sequence of human Thyroid Receptor alpha (THRa1), THRA (gene 7067) (P10827 whole entry, looked up, the tested form may be a part): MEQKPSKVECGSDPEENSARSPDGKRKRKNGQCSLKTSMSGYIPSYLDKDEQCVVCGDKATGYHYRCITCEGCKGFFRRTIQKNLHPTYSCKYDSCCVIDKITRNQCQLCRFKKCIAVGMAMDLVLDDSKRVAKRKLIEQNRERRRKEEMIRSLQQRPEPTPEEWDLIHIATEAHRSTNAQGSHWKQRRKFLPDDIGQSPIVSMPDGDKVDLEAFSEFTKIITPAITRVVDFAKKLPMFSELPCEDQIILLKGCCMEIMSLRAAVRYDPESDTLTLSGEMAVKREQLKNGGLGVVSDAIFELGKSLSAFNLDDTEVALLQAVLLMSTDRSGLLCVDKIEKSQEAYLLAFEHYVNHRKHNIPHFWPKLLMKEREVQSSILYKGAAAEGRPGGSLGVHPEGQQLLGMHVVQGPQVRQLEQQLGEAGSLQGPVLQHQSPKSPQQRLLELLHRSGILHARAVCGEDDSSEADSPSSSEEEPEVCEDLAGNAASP
Sequence of human Vitamin D Receptor (VDR), VDR (gene 7421) (P11473 whole entry, looked up, the tested form may be a part): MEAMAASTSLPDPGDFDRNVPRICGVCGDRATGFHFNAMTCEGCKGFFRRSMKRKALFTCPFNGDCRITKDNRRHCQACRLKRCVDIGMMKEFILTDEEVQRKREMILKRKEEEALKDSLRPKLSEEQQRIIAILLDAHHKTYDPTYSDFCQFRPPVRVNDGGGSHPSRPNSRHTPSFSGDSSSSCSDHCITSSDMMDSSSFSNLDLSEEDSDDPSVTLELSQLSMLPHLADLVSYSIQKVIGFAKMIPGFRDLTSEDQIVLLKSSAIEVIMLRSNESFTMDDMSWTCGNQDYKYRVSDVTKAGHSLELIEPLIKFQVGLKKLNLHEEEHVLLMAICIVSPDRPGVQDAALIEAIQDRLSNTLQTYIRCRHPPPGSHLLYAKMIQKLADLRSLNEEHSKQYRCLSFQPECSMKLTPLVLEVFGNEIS
Sequence of human RAR-related Orphan Receptor beta (RORb), RORB (gene 6096) (Q92753 whole entry, looked up, the tested form may be a part): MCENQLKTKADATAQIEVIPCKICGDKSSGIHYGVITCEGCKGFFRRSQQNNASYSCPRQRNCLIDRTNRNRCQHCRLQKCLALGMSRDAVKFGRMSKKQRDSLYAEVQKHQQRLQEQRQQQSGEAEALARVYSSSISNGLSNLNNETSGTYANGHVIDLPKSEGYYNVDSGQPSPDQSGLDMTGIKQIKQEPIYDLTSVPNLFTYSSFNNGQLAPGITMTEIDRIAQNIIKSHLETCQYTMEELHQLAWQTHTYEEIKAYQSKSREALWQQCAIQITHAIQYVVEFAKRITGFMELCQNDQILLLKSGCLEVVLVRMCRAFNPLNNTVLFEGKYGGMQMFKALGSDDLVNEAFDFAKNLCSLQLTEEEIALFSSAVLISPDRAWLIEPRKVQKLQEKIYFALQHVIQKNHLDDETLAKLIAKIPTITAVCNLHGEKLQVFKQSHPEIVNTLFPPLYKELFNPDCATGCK
Sequence of Retinoic acid receptor RXR-alpha (Homo sapiens) (P19793 whole entry, looked up, the tested form may be a part): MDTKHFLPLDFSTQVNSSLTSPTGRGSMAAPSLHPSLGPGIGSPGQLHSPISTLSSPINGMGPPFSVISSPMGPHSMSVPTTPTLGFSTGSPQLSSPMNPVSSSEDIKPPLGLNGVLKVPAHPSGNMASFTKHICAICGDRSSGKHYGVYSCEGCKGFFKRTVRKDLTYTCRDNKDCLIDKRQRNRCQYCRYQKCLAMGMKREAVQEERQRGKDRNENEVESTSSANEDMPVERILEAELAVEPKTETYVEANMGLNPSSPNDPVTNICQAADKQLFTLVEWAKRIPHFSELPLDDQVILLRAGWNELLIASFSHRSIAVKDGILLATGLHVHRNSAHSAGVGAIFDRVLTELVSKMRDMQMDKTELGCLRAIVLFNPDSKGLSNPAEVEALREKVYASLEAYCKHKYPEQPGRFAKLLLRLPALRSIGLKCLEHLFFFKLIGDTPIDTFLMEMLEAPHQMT
Sequence of human RAR-related Orphan Receptor gamma (RORg), RORC (gene 6097) (P51449 whole entry, looked up, the tested form may be a part): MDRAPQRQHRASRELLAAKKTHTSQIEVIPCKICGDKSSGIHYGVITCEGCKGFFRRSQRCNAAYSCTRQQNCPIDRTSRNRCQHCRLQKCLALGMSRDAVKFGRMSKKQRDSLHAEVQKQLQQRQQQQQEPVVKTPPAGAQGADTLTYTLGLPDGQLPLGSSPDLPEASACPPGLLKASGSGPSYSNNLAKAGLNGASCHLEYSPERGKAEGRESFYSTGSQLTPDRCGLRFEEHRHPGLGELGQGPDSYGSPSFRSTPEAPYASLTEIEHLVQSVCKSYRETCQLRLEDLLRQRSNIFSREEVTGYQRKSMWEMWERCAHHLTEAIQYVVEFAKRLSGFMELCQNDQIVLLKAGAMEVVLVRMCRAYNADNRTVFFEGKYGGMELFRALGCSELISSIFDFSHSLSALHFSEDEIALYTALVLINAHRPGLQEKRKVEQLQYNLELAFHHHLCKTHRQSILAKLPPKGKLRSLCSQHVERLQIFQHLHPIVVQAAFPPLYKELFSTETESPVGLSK
Sequence of human Retinoid X Receptor beta (RXRb), RXRB (gene 6257) (P28702 whole entry, looked up, the tested form may be a part): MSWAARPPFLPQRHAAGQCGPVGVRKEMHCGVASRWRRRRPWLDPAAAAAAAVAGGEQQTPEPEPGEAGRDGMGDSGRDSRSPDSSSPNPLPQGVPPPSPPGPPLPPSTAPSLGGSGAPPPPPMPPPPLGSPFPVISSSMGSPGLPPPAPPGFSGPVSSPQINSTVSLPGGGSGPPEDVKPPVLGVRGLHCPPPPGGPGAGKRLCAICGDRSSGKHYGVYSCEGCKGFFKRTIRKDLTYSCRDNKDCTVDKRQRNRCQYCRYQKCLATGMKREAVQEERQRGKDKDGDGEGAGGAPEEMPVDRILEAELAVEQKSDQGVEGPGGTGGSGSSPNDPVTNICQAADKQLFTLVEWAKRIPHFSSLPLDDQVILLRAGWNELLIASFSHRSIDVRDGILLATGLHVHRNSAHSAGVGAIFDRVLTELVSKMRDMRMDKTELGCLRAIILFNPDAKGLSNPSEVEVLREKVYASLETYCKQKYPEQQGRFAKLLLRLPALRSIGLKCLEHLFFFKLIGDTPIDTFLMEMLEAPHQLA
Sequence of E-selectin (Homo sapiens) (P16581 whole entry, looked up): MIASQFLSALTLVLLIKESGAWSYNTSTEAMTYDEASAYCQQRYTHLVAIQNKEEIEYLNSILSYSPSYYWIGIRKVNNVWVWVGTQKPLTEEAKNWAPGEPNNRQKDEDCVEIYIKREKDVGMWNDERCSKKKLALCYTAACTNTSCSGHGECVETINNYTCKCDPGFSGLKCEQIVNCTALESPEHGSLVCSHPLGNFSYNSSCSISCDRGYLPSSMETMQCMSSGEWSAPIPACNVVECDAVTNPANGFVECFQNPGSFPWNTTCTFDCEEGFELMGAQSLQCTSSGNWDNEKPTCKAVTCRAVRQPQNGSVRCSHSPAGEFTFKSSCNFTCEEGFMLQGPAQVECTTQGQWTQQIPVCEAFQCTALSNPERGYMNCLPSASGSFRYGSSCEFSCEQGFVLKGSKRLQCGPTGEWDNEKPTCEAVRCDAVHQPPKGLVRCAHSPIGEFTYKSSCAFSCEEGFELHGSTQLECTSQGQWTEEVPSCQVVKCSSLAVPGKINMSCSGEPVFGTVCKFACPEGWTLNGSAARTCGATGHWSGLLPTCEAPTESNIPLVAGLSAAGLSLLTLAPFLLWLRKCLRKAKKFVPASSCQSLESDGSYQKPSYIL

O=C(O)c1nc(Cl)ccc1Cl
inactive: [1] | [2] | [3] | [4] | [5] | [6] | [7] | [8] | [9] | [10] | [11] | [12] | [13] | [14] | [15] | [16] | [17] | [18]
active: [15] 39 µM

Cc1ccc(-c2c(Cl)nc(C#N)n2S(=O)(=O)N(C)C)cc1
inactive: [1] | [2] | [3] | [5] | [7] | [12] | [19] | [14]
active: [6] 15.8 µM | [8] 26.3 µM | [9] 20 µM | [10] 20 µM | [11] 15.8 µM | [13] 26.1 µM | [15] 15.2 µM | [16] 17.7 µM | [17] 25.5 µM | [18] 27.4 µM

COc1cnc(OC)n2nc(NS(=O)(=O)c3c(OCC(F)F)cccc3C(F)(F)F)nc12
active: [11] 0.016 µM
inactive: [1] | [2] | [3] | [4] | [5] | [6] | [7] | [8] | [9] | [10] | [11] | [12] | [13] | [14] | [15] | [16] | [17] | [18]

CS/C(C)=N/OC(=O)N(C)SN(C)C(=O)O/N=C(\C)SC
inactive: [2] | [3] | [7] | [14] | [20]
active: [6] 30 µM | [8] 29.6 µM | [9] 29.3 µM | [10] 15.8 µM | [11] 29.7 µM | [12] 35.1 µM | [13] 26.5 µM | [15] 11.9 µM | [16] 19.9 µM | [17] 29.6 µM | [18] 28.6 µM

C=CCC1=C(C)C(OC(=O)C2C(C=C(C)C)C2(C)C)CC1=O (stereo unspecified)
active: [4] 22.1 µM | [6] 30.3 µM [middle of 4 runs] | [8] 33.1 µM and 33.5 µM | [9] 21 µM and 34.3 µM | [10] 32.2 µM and 28 µM and 29.1 µM | [11] 32.3 µM [middle of 4 runs] | [12] 31.7 µM | [19] 105 µM | [13] 32.8 µM [middle of 4 runs] | [14] 9.44 µM and 7.51 µM | [15] 39.4 µM and 39 µM | [16] 34.9 µM and 33 µM and 33.2 µM | [17] 32.7 µM [middle of 4 runs]
inactive: [2] | [3] | [4] | [5] | [7] | [9] | [12] | [19] | [14] | [15] | [16] | [18]

CCCCNC(=O)n1c(NC(=O)OC)nc2ccccc21
active: [8] 10 µM | [10] 13.7 µM | [13] 8.93 µM | [15] 9.8 µM | [17] 14 µM
not listed: [1] | [2] | [5]
inactive: all other assays above

CCOC(=O)CC(SP(=S)(OC)OC)C(=O)OCC (stereo unspecified)
inactive: [2] | [3] | [4] | [6] | [7] | [8] | [9] | [11] | [12] | [19] | [13] | [14] | [15] | [16] | [17] | [18]
active: [4] 63.4 µM | [10] 20 µM

Oc1ccccc1-c1ccccc1
active: [4] 56.3 µM and 26.8 µM
not listed: [1] | [20]
inactive: all other assays above

CC(Oc1ccc(Cl)cc1Cl)C(=O)O (stereo unspecified)
not listed: [1] | [2] | [5] | [19]
inactive: all other assays above

OC(c1ccc(Cl)cc1)(c1cncnc1)c1ccccc1Cl (stereo unspecified)
active: [9] 16.6 µM | [10] 10.8 µM | [13] 26 µM | [15] 9.8 µM | [16] 23.9 µM
not listed: [1]
inactive: all other assays above

CC1COC(Cn2cncn2)(c2ccc(Oc3ccc(Cl)cc3)cc2Cl)O1 (stereo unspecified)
inactive: [3] | [4] | [19]
active: [6] 24.8 µM | [7] 36 µM | [8] 36.8 µM | [9] 15.3 µM | [10] 30.3 µM | [11] 28.6 µM | [12] 33.4 µM | [13] 20.8 µM | [14] 32.2 µM | [15] 37.2 µM | [16] 24.7 µM | [17] 26.9 µM | [18] 31 µM
